Bioassay records from PubChem BioAssay.
aSyn 5UTR act: Activators working through SNCA 5'UTR binding (MLPCN) | alpha-synuclein 5'UTR reporter, activators screen | activity score, % (tested at 7.5 µM), hits read low | 300,000 compounds, 7.1% hits | AID 1814; in the data active means activity score below about -60%
Starred values were filed as active, the others as inactive. These entries were drawn from the full list.

SMILES	aSyn 5UTR act
O=C(NC(CSCc1ccccc1)C(=O)N/N=C/c1ccc(O)cc1O)c1ccc([N+](=O)[O-])cc1 (configuration not stated)	84
CC(=O)Nc1nc(-c2ccc3c(c2)CCN3C(=O)C2CC2)c(C)s1	-255*
COc1ccc(-c2csc(N(C)C(=O)c3cccs3)n2)cc1	-126*
Cc1nc(-c2noc(-c3ccc(Cl)cc3)n2)c(C(F)(F)F)o1	-103*
O=C(Nc1ccccc1)ON=C1c2ccccc2-c2ccccc21	-106*
Oc1ccccc1-c1csc(-c2ccccc2)n1	-122*
Fc1ccc(/C=N/NC(=S)Nc2cccnc2)cc1F	-86*
Cc1ccc(NC(=S)N=Nc2c(O)n(C)c3ccc(S(=O)(=O)N4CCOCC4)cc23)cc1	75
O=[N+]([O-])c1cc(-c2n(-c3ccccn3)c3ccccc3[n+]2-c2ccccn2)ccc1Cl	-88*
O=C1c2ccccc2C(=O)N1CCOc1cccc(Br)c1	-71*
Cc1cc(C)nc(N/N=C/c2ccccc2OCc2ccc(Cl)cc2)n1	-80*
CCn1c(=O)c2cc(C(=O)NC(C)C)sc2c2ccccc21	-79*
Cc1nnc(SCC(=O)c2cc(C)n(-c3ccc4c(c3)OCO4)c2C)s1	-151*
COc1ccc(/C=C/C(=O)NC(=S)N2CCOCC2)cc1	-84*
Cc1[nH]c2ccccc2c1/C=N/NC(=O)c1cccc([N+](=O)[O-])c1	-65*
Cc1[nH]c2ccccc2c1-c1nc2ccccc2[nH]c1=O	-63*
COc1ccc(NC(=O)c2ccc3c(c2)N(C)CCS3)cc1	-148*
Cc1snc2sc(C(=O)c3ccc(Br)cc3)c(N)c12	-101*
Cc1ccc(NC(=O)c2ccc(Cl)nc2)cc1	-116*
CCOC(=O)C1=C(COC(=O)c2cccc(N(C)C)c2)NC(=O)NC1C (configuration not stated)	-136*
CC1CCCN(C(=O)CSc2cnc3ccccc3n2)C1 (configuration not stated)	-154*
Cc1ccccc1Nc1nc(N)nc(CSc2nnnn2C)n1	-109*
CCCc1cc(C(=O)Nc2cc(C)ccc2O)no1	-250*
CC(=O)Oc1c(Cl)cc(Cl)cc1/C=C/c1ccc2ccccc2n1	-205*
Cc1ccc2ccc3ccc(C)nc3c2n1	72
SMILES	aSyn 5UTR act
CCOC(=O)N1CCC(NC(=O)c2ccc3c(c2)sc2nc(-c4ccc(OC)cc4)cn23)CC1	-98*
Cc1ccc(-c2onc3ccc(C4OCCO4)cc23)cc1	-100*
Cc1nc(SCc2ccc(OCCC(C)C)cc2)n[nH]1	-71*
Cn1cc(/C=C2/SC(=O)N(c3ccccc3)C2=O)c2ccccc21	-221*
CCCC1c2ccc(C)n2CCN1C(=O)Nc1ccccc1Cl (configuration not stated)	-120*
COc1ccc(C(=O)C[n+]2ccccc2/C=N/O)cc1	-82*
Cc1ccc2oc(C(=O)Nc3nnc(C)s3)c(C)c2c1	-68*
Cc1ccc(NC(=O)Nc2cccc(C)n2)c(C)c1	-104*
CCOc1ccc(NC(=O)c2csc3c2CCCC3)cc1	-204*
Cc1ccc(NC2(C#N)C(=O)Nc3ccccc32)cc1C (configuration not stated)	-89*
Cc1ccc(-c2cc(-c3cccc(F)c3)n[nH]2)c(O)c1	-154*
C#C[C@]1(O)CC[C@H]2[C@@H]3CCc4cc(OC)ccc4[C@H]3CC[C@@]21C	-70*
Cc1cc(=O)n2nc(-c3ccc(C(F)(F)F)cc3)sc2n1	-149*
N#C/C(=C\c1ccccn1)c1nc2ccccc2s1	-74*
Fc1cccc(F)c1-c1nc(-c2ccncc2)no1	-142*
O=C(Nc1ccccc1)[C@@H]1[C@@H]2C(=O)N(c3ccc(F)cc3)C(=O)[C@@H]2[C@H]2C=CC=NN21	-68*
COc1ccc(/C(N)=N/OC(=O)Cc2cccs2)cc1	-129*
CSc1ccccc1OCc1cc(C(=O)N2CCN(c3ccccc3)CC2C)no1 (configuration not stated)	-108*
CCOCCOC(=O)c1[nH]c2c(c1C)C(=O)CC(c1cccs1)C2 (configuration not stated)	85
Cc1nc2ccc(NC(=O)NCCO)cc2s1	-64*
Cc1nc2cc(-c3ccccc3)sc2c(=O)n1N	111
COc1ccc(C(=O)CN2C(=O)c3ccccc3S2(=O)=O)cc1	101
COc1ccc(/C=C2\SC(N3CCCCC3)=NC2=O)cc1	-92*
COc1cc2c(cc1NC(=O)c1cccc([N+](=O)[O-])c1)oc1ccccc12	81
COc1ccccc1N1CCN(/N=C\c2ccccc2)CC1	-103*
SMILES	aSyn 5UTR act
O=C(CCl)Nc1cc(SCC(O)CO)cc([N+](=O)[O-])c1 (configuration not stated)	110
COc1ccc(OC)c(-c2cc(C(=O)Nc3c(C)nn(Cc4ccccc4Cl)c3C)no2)c1	58
CCS(=O)(=O)Nc1cccc(-c2nc3cccnc3s2)c1	-62*
Cc1cc(N/N=C/c2ccc(O)cc2O)nc(-n2nc(C)cc2C)n1	72
O=c1c2ccccc2oc2cc(C#CC3(O)CCCCC3)ccc12	77
COc1ccc(C2Nc3ccccc3C(=O)N2c2ccccc2)cc1CN1CCOCC1 (configuration not stated)	-70*
CC(CNS(=O)(=O)c1cc(Cl)ccc1Cl)CN(C)C (configuration not stated)	-159*
O=C(Nc1ccc(NC(=O)c2ccco2)cc1)c1ccc2c(c1)OCCO2	61
CCOC(=O)c1c(C)nc2sc(C(=O)Nc3ccccc3)c(N)c2c1-c1ccc(OC)cc1	-191*
COC(=O)c1nn(-c2ccc3c(c2)CCN3C(C)=O)cc1O	91
COC(=O)/C=C/c1cnc2ccccc2c1	-92*
Cc1cc2nn(-c3ccccc3)nc2cc1NC(=O)c1cccs1	-196*
C=CCNc1sc(C(=O)c2ccccc2)c(N)c1C#N	58
Cc1cc(C(=O)N/N=C/c2ccc3c(c2)OCO3)c(C)o1	-105*
Cc1ccc(-c2cc3nn(-c4ccccc4)c(N)c3c(=O)o2)cc1	-96*
COc1cccc(NC(=S)N2CCC(c3ccc(C)cc3)C2)c1 (configuration not stated)	-66*
O=C(Nc1ccc(Br)cc1)c1cnccn1	-94*
O=c1cc(-c2cccc(Cl)c2)oc2cccc(O)c12	-124*
O=C(c1cnc2nc3ccccc3n2c1)c1cc(F)ccc1O	-78*
S=C(NCc1ccccn1)Nc1ccc(Cl)cc1Cl	-130*
CCOc1ccc(N(CC(=O)NCc2ccccc2OC)S(C)(=O)=O)cc1	-90*
C#Cc1ccc2c(c1)COc1c3ccccc3nn1-2	-89*
O=C(/C=C/c1ccccc1Cl)NCc1ccco1	-120*
O=C(CS(=O)(=O)c1c[nH]c2ccccc12)Nc1ccc2c(c1)OCCO2	-85*
O=C(CN1C(=O)c2ccccc2S1(=O)=O)c1ccc2c(c1)OCCO2	111
SMILES	aSyn 5UTR act
Cc1ccc(/C=N/NC(=O)c2cccs2)cc1[N+](=O)[O-]	-107*
CN1CCN(C(=O)c2cc(-c3ccccc3)on2)CC1	-80*
Cc1cc(NC(=O)c2ccccc2)sc1C	-142*
O=C(C#Cc1ccccc1)Nc1ccccc1F	-141*
CCCCN1C(=O)/C(=C2\SC(N3CCCCC3)=NC2=O)c2ccccc21	-149*
O=C(O)c1cccc(N/N=C/c2cn(-c3ccccc3)nc2-c2cccs2)c1	-68*
CN(C)CCNC(=O)c1csc(Nc2cccc3ccccc23)n1	57
CCn1c(-c2ccc(-c3ccccc3)cc2)c[nH]c1=S	-65*
O=C1S/C(=C\c2ccc(N3CCOCC3)o2)C(=O)N1c1ccccc1	-96*
Cc1cc(NC(=O)c2ccco2)ccc1-n1cnnn1	-77*
CCCOc1ccc(OCCSc2nnc(N)s2)cc1	-89*
Cc1ccc(Nc2ncccc2C(=O)O)cc1C	-104*
COc1ccccc1Cn1c(/C=C/c2ccccc2)nc2ccccc21	-111*
